LMNA splice mod – modulators of lamin A splicing; Potency, µM (highest dose often 46.1 µM), most hits filed as inhibitors; actives 0.01% (n = 200,000); HeLa LMNA splicing GFP/RFP minigene ratio, 48 h; active means well fitted inhibition curve with a large enough effect in the signal ratio, with a control signal flat, not every such curve was filed as active; inconclusive means small, poorly fitted or top-dose-only effect, or effect the other way, or a change in a side signal; the % refers to the signal ratio
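S3 HeLa stable clones carrying a lamin A-EGFP splicing minigene plus DsRed2 were seeded at 600 cells/well in Opti-MEM with 2% FBS, pin-dosed and incubated 48 h at 37°C. Acumen cytometry (488 nm) gave the GFP/RFP total-intensity ratio.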
PNC inhibitor – blocks assembly of the perinucleolar compartment; PC3M PTB-GFP, PNC prevalence imaging, 16 h; hits give low values; activity change (PNC), negative = inhibition, % at 10 µM; actives 3.1% (n = 140,000);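 active means readout at or below -70, meaning at least 70% loss of cells showing the perinucleolar compartment, a nuclear body marking cancer cells; inconclusive means readout between -30 and a set limit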
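Compounds are pinned in duplicate onto adhered PC3M cells stably expressing GFP-tagged PTB and incubated 16 h at 37 C. Cells are then fixed, nuclei stained with Hoechst, and PNC-positive cells counted.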
ALOX12 inhib – blocks human 12-lipoxygenase activity. P18054. purified 12-hLO, xylenol orange hydroperoxide absorbance. actives 0.12% (n = 150,000). AID 1452. Potency, µM (highest dose often 57.1 µM), most hits filed as inhibitors; active means well fitted inhibition curve with a large enough effect; inconclusive means small, poorly fitted or top-dose-only effect; further: nearly all actives have a fitted effect of over 55% in size
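Purified human 12hLO (150 nM), preincubated 15 min with compound, then 40 uM arachidonic acid for 30 min, room temperature, Hepes pH 7.0 with 0.01% Triton X-100. Hydroperoxide detected by ferrous iron/xylenol orange; 573/405 nm absorbance ratio gives reaction progress.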
ALDH1A1 block – blocks purified human ALDH1A1 activity. P00352. Purified ALDH1A1, NADH fluorescence, propionaldehyde substrate. Potency, µM (titrated, usually from 75.3 µM), usual class: inhibitors. actives 7.3% (n = 220,000). AID 1030
Target sequence (P00352 whole entry, looked up): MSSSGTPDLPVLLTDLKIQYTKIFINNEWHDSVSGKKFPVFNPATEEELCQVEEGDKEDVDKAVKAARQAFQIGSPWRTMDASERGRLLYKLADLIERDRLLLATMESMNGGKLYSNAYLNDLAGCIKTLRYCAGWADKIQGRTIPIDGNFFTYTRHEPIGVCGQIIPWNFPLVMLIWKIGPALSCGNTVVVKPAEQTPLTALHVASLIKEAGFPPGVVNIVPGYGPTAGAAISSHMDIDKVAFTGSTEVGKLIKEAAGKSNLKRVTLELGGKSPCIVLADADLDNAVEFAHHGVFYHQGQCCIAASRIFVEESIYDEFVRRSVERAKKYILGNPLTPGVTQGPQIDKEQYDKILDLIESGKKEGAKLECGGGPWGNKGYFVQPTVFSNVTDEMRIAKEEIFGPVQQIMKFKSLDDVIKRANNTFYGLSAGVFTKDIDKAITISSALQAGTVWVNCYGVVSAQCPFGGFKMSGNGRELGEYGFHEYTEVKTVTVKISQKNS
HPGD inh – HPGD (human) dehydrogenase inhibition; purified HPGD, NADH fluorescence kinetic, PGE2 substrate; P15428; Potency, µM, hits mostly inhibitors; actives 4.3% (n = 150,000)
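NADH formation kinetics: reaction with 30 uM PGE2 and 1 mM NAD+ (final), 20 nM enzyme, Tris-HCl pH 8 with Tween 20, after 15 min compound preincubation at room temperature. Fluorescence change, last versus first of five reads.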
Numbers stand for hits; i = inactive; ? = inconclusive; nt = no result given; [ ] = dose if it differs, or a comment. Sampled rows, rich in hits. Any-hit rate of the full collection: about 10%. Unless noted, the call rests on the fitted dose curve; in most records, active means well fitted inhibition curve with a large enough effect (not every such curve was filed as active); inconclusive means small, poorly fitted or top-dose-only effect, or another doubt; inactive means no such curve, though single readings can be large or run the other way.

SMILES	LMNA splice mod	PNC inhibitor	ALOX12 inhib	ALDH1A1 block	HPGD inh
COC(=O)CCc1sc(NC2CCCCC2)nc1-c1ccc(OC)cc1	i	i	i	?	22µM
Cn1nc(C(=O)Nc2sc3c(c2C#N)CCCC3)ccc1=O	i[9.22 µM]	nt	nt	2.24µM	nt
CC(=O)Nc1ccc(OCC(O)CN2CCN(c3cccc(Cl)c3)CC2)cc1 (configuration not stated)	i	i	i	i	i
COc1ccc(OC)c(C2CC(=O)N3CN(c4cccc(Cl)c4)CSC3=C2C#N)c1 (configuration not stated)	i	i	?	35µM	i
CS(=O)(=O)c1nc(-c2ccc(Br)cc2)cc(-c2ccccc2)c1C#N	?	i	i	?	i
COc1ccccc1-n1c(SCC(=O)O)nnc1-c1ccc(S(=O)(=O)N2CCCCC2)cc1	i	?	i	12.6µM	?
O=C(NC(=S)Nc1cc(Cl)ccc1O)c1cccc(Br)c1	nt	nt	nt	9.5µM	nt
CCOC(=O)c1c(C)[nH]c(C2=NNC(=Nc3ccccc3)SC2)c1C	?	i	i	12.6µM	nt
Cc1cccc(-n2c(C)nc3cc(C(=O)NC4CCCCCC4)ccc32)c1	i	nt	nt	nt	nt
O=C(NC1CCCCC1)c1ccc(CNc2ccccc2)o1	?	i	i	?	i
CCOc1ccc(CCNS(=O)(=O)c2cc(Br)cc3c2N(C(C)=O)CC3)cc1OCC	i	nt	nt	nt	nt
Cc1c(C(=O)OCc2ccccc2)[nH]c2c1C(=O)CC(c1ccco1)C2 (configuration not stated)	?	-82	i	8.9µM	i
Cc1sc2nc(CN3CCOCC3)nc(NS(=O)(=O)c3ccc4c(c3)OCCO4)c2c1C	i	i	i	1.3µM	i
Cc1ccc(C(=O)O/N=C\c2ccc(N3CCOCC3)c([N+](=O)[O-])c2)cc1	i	i	i	2.2µM	i
COCC(=O)Nc1cc(=O)n(C)c(=O)n1C	i	-84	i	i	i
O=S(=O)(NC(=S)NC1CCCCC1)c1ccc(Br)cc1	i	nt	nt	25µM	nt
O=C(c1cccs1)N1CCC(c2nc3c(nnn3Cc3ccccc3)c(=O)[nH]2)CC1	i	i	i	?	nt
CCOC(=O)C(=O)Nc1ccc(Oc2ccccc2)cc1	i	nt	nt	i	nt
COc1cnc(-c2ccccn2)nc1Sc1ccccc1	i	nt	nt	10µM	nt
O=C(CSc1nnc(-c2ccccn2)n1Cc1ccccc1)N1CCCC1	i	i	i	i	28.2µM
COc1cc(/C=N/N2C(=O)CSC2=S)ccc1O	i	i	?	28µM	i
O=C(Nc1ccc(Br)cc1F)c1cc(S(=O)(=O)NCc2ccc(F)cc2)ccc1F	i	nt	nt	nt	nt
Cn1cccc1Cc1nnc(SCC(=O)Nc2ccccc2)n1-c1ccc(F)cc1	i	i	i	?	i
COc1ccc(C(=O)Cn2c(=O)n3nc(CCn4nc(C)cc4C)nc3c3cc(OC)c(OC)cc32)cc1	i	nt	nt	nt	nt
CCOC(=O)c1c(S(=O)(=O)N2CCCC(C(=O)Nc3cccc(C#N)c3)C2)c(C)n(C)c1C (configuration not stated)	i	nt	nt	nt	nt
SMILES	LMNA splice mod	PNC inhibitor	ALOX12 inhib	ALDH1A1 block	HPGD inh
CC(C)CC(=O)NCCCCc1ccccc1	i	?	i	?	15.8µM
CCOc1ccc(N2C(=O)CC(N3CCN(C(=O)c4ccco4)CC3)C2=O)cc1 (configuration not stated)	i	?	i	8.9µM	i
CCOC(=O)OCC1OC(C#Cc2ccc(Br)cc2)C=CC1OC(=O)OCC (configuration not stated)	nt	nt	nt	i[13.5 µM]	nt
COc1ccc(C)cc1NC(=O)CNc1ccccc1CN(C)C1CCCCC1	i	nt	nt	20µM	nt
N#Cc1cc(C(=O)c2ccccc2O)cn(-c2nccs2)c1=O	i	i	i	?	32µM
COc1ccc(CCCC(=O)NC2CCCCC2C)c(C)c1 (configuration not stated)	i	i	i	15.8µM	3.55µM
Nc1nonc1-c1noc(-c2ccccc2)n1	i	-100.0	i	i	i
CC(C)c1cnc2c(c1SCc1cccc(C(F)(F)F)c1)c(=O)n(C)c(=O)n2C	i	nt	nt	nt	nt
CCS(=O)(=O)Nc1ccc(NC(C)=O)cc1	i	i	i	i	25µM
COc1ccc(Cl)cc1NC(=O)c1c(NCc2sccc2C)sc2c1CCCC2	i	nt	nt	nt	nt
CCc1ccc(NC(=O)c2ccc(F)c(S(=O)(=O)N3CCc4ccccc4C3)c2)cc1	i	nt	nt	nt	nt
CC(C)=CCN1CCNC(=O)C1CC(=O)NCc1nc(C)c(C)s1 (configuration not stated)	nt	nt	nt	i	nt
COc1ccc(CCNC(=O)C(CC(C)C)N2Cc3ccccc3C2=O)c(OC)c1OC (configuration not stated)	i	nt	nt	nt	nt
COc1cccc(C(=O)N/N=C2\SCC(=O)N2Cc2ccc3c(c2)OCO3)c1	i	i	i	i	i
CCN(CC)S(=O)(=O)c1ccc(N)cc1	nt	nt	nt	i	nt
O=C(/C=N/O)NCc1cccnc1	i	?	i	i	nt
CCOC(=O)Cn1nnc(-c2ccccc2)n1	i	-100	i	i	i
COc1ccc(C(=O)c2ccc(N3CCOCC3)cc2)c(OC)c1	i	?	i	1.1µM	nt
O=C(NCCN1CCOCC1)c1ccc(Cc2nc3ccccc3[nH]2)cc1	nt	nt	i	i	i
Cc1ccn2c(=O)cc(COc3ccc(NC(=O)c4ccccc4F)cc3)nc2c1	i	nt	nt	nt	nt
O=C(CSc1nnc(-c2ccccc2O)o1)N1CCc2ccccc2C1	i	i	i	22µM	i
COc1cc(SC#N)ccc1N=Cc1c(C)[nH]n(-c2cccc3ccccc23)c1=O	i	?	?	0.45µM	?
COCC(=O)N1CCC2(CCCN(c3ncccn3)C2)CC1	nt	nt	i	i	i
CCOC(=O)c1c(C)[nH]c(C)c1C(=O)CSc1nnnn1-c1ccccc1	i	i	i	32µM	i
CC(/C=C/C=C(C)/C=C/C(=O)O)=C\C=C\C=C(C)\C=C\C=C(C)\C=C\C(=O)O	nt	nt	i	31.6µM	i
C=CCn1c(SCc2c(C(=O)OC)sc(N)c2C(=O)OC)nnc1-c1ccc(Br)cc1	i	?	i	25µM	?
COc1cccc(C2c3c(oc4cc(C)c(C)cc4c3=O)C(=O)N2CCCN(C)C)c1 (configuration not stated)	i	?	i	28.2µM	i
COc1cc(OC)c(N(C)C(=O)C2CCCN(c3ncnc4c3nc3n4CCCCC3)C2)cc1Cl (configuration not stated)	i	nt	nt	nt	nt
CC(=O)N1CCC2(CC1)CCN(C(=O)Nc1cccc(F)c1)CC2	nt	nt	i	13µM	i

Screens deposited in PubChem BioAssay by National Center for Advancing Translational Sciences (NCATS).
